From PubChem
D1 antag – human D1 dopamine receptor antagonism | activity change, negative = inhibition, % at 10 µM | HEK293 TREx D1 cells, calcium flux, dopamine EC80; hits give low values | P21728 | actives 3.2% (n = 360,000); in the data active = activity change below about -30%; also: % is scaled to controls: 0 for no effect and ±100 for the full control effect
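Using tetracycline-induced force-coupled D1 Hek293 cells and a calcium dye, signals were followed for 180 s after compound, then for 180 s after EC80 dopamine, to detect inhibitors.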
D1 agonist – activates the human D1 dopamine receptor; P21728; actives 1% (n = 360,000); HEK293 T-REx D1 cells, calcium flux, agonist mode; AID 504660; activation, % at 2 µM; also: 0% is about no effect
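Agonism was scored from calcium flux recorded over 180 s (1 read/s) after pintool compound addition, following a 10-cycle baseline. Cells were inducible force-coupled HEK293 TREx D1, plated overnight at 30 C and loaded with no-wash calcium dye.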
TRHR agonist – TRH receptor (human) agonism; actives 0.18% (n = 360,000); TRHR cells, calcium flux fluo-8, FDSS agonist mode; P34981; activation, % at 2 µM; AID 493084; also: 0% is about no effect
Target sequence (P34981 whole entry, looked up): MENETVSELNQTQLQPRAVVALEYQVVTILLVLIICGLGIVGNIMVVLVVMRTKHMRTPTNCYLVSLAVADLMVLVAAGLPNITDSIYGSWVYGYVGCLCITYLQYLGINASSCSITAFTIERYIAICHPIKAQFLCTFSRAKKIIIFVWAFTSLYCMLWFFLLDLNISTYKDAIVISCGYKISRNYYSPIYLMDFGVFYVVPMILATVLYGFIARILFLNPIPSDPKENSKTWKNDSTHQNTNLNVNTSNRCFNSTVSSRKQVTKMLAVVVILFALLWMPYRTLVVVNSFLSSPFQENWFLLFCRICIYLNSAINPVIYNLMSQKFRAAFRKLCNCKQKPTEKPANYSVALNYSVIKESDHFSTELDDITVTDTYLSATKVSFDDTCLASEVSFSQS
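Fluo-8-loaded TRHR cells; 10 s baseline, compound added, kinetic Ca2+ fluorescence read 1/s, agonist mode.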
D1 PAM – human D1 dopamine receptor positive modulation; P21728; HEK293 TREx D1 cells, calcium flux, dopamine EC20 potentiation; potentiation, % at 10 µM; actives 0.036% (n = 360,000); in the data active = potentiation above about 30%; also: 0% is about no effect
TRHR PAM – allosterically enhances the human TRH receptor; enhancement, % at 2 µM; P34981; AID 493056; TRHR cells, fluo-8 calcium fluorescence, EC20 TRH enhancement; actives 0.66% (n = 360,000); in the data active = enhancement above about 30%; also: 0% is about no effect
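Enhancer read-out: after compound pinning and an initial kinetic agonist-mode read, an EC20 of TRH (10 nM final) was injected and fluo-8 calcium signal (Ex 480/Em 530) followed at 1 s/cycle for 100 cycles in TRHR-expressing cells.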
* hit, by the source's call; nt = no result given; ! = a repeat was not active. Most compounds without a hit are left out; they make up all but 4.7% or so of the library. Rule as the data show it, unless noted: active = activation above about 30%; inactive = the rest.

SMILES	D1 antag	D1 agonist	TRHR agonist	D1 PAM	TRHR PAM
CC(C)c1nnc(NC(=O)CCC(=O)NCc2ccc(F)cc2)s1	1.3	0.5	0.2	-8.1	-5.9
Cc1ccc(C2(C)NC(=O)N(CC(=O)c3ccc4c(c3)OCCO4)C2=O)cc1 (stereo unspecified)	-43.0*	8.7	0.6	-3.6	-2.2
O=C(Nc1ccc(F)cc1)Nc1ccccc1NS(=O)(=O)c1cccs1	-7.8	22.8	-0.3	-8.4	8.4
Nc1sc2c([n+]1CCCS(=O)(=O)[O-])CCCC2	-31.1*	3.7	-1.8	-3.5	6.4
COc1ccc(NC(=O)CN(C)CC(=O)N2CCCCCC2)cc1	-3.8	2.4	-2.0	0.9	1.6
Cc1cc(C)c(OCCOCCN2CCN(C)CC2)c(Cl)c1	-7.4	-2.3	0.3	0.0	11.7
Cc1cc(OCC(O)CNC(C)c2ccccc2)ccc1C(C)C (stereo unspecified)	48.0	30.5*	3.3	-0.3	9.8
COc1ccc(C(=S)NCS(=O)(=O)c2ccc(C)cc2)cc1	-35.3*	5.6	-0.1	-4.5	12.4
CCN(CC)CCNC(=O)c1cc2cc3ccc(OC)cc3nc2o1	-35.2*	1.2	-0.3	9.3	-8.0
COc1ccc(CCNC(=O)Cc2ccc([N+](=O)[O-])cc2)cc1OC	12.3	1.6	-0.1	-2.1	13.7
Cc1cc(Br)cc(C)c1OCC(=O)Nc1ccc(S(=O)(=O)Nc2ncccn2)cc1	-4.9	-0.8	-0.5	-1.9	4.8
COc1ccc(C(=O)N(Cc2ccc(N(C)C)cc2)Cc2ccco2)cc1Cl	-21.8	2.3	-0.4	0.7	1.3
COc1ccc(N(CC(=O)Nc2cccc(Cl)c2)S(=O)(=O)c2c(C)[nH]c(=O)[nH]c2=O)cc1	-17.9	-0.4	0.2	7.8	0.5
Cc1ccc(-c2nc(-c3cccs3)c(-c3cccs3)[nH]2)cc1	-33.0*	4.2	-1.1	-3.1	-6.4
N#Cc1cc(S(=O)(=O)c2ccc(Cl)cc2)c(N)[nH]c1=O	-45.2*	1.5	-0.6	-4.0	-6.2
COc1cccc(-n2c(=O)c3sc4ccccc4c3n(Cc3c(F)cccc3Cl)c2=O)c1	-18.8	1.0	0.1	-2.0	-6.0
COc1ccc(Br)cc1CNC(=O)Cn1nc(C)n2c(cc3cc(F)ccc32)c1=O	1.6	0.3	-0.2	-4.2	3.3
CC(C)Cn1cc(NC(=O)NCc2cccc(Cl)c2)c2ccccc2c1=O	-1.9	-0.5	-1.4	4.1	18.1
Cc1cccc(C)c1NC1=C(Cl)C(=O)OC1OC(=O)c1ccccc1 (stereo unspecified)	-48.5*	-1.2	-0.5	-1.2	-8.3
CCN1C(=O)/C(=C/c2cn(C)nc2C)SC1=S	-5.7	-0.7	-0.2	-4.2	-3.4
O=C(NC(Cc1ccccc1)C(=O)O)/C(=C/c1ccc([N+](=O)[O-])cc1)NC(=O)c1ccco1 (stereo unspecified)	1.6	7.2	5.2	9.7	10.8
CCC(CC)C(=O)Nc1cccc(-c2nc3cccnc3s2)c1C	2.8	3.0	-0.2	3.2	11.6
O=C(NCc1cc(C(F)(F)F)cc(C(F)(F)F)c1)C1CC(c2cccc([N+](=O)[O-])c2)=NO1 (stereo unspecified)	-54.4*	9.1	-1.1	-8.8	9.8
O=C(NC1=NCCS1)c1cccc(S(=O)(=O)N2CCOCC2)c1	-15.0	1.0	1.1	-3.7	31.7*
CCSC1=N/C(=C\c2ccccc2)C(=O)N1c1ccc(OC)cc1	-2.2	4.0	1.8	-3.6	-1.9
SMILES	D1 antag	D1 agonist	TRHR agonist	D1 PAM	TRHR PAM
CC(Cc1cccnc1)NC(=O)c1cc(COc2ccc(F)cc2Cl)on1 (stereo unspecified)	-33.6*	9.8	2.0	-9.8	-7.5
CCOc1ccc(CC(=O)N/N=C(\C)c2cccnc2)cc1	-35.9*	9.1	-0.4	-6.2	-7.5
c1ccc2c(c1)OC(CCCN1CCCCC1)c1ccccc1S2 (stereo unspecified)	-85.0*	13.7	1.6	-6.8	7.6
Cc1cccc(-n2c(=O)c3c(c4cc(C)ccc4n3C)n(Cc3ccccc3F)c2=O)c1	8.1	-0.2	-1.3	-1.3	8.6
CCOC(=O)c1cc(-c2ccccc2)sc1NC(=O)CC(C)C	-30.9*	2.3	0.9	-5.5	-2.0
CCC1(c2ccc(F)cc2)NC(=O)N(CC(=O)N2c3ccccc3CC2C)C1=O (stereo unspecified)	3.6	84.7*	6.2	4.7	0.4
O=c1c2cc(Br)ccc2nc(-c2cccc(C(F)(F)F)c2)n1O	2.8	62.1*	14.7	3.6	-4.4
Cc1ccc(C)c(NC(=O)CN(C)S(=O)(=O)c2cccc3cccnc23)c1	8.1	3.8	0.2	0.4	32.0*!
CC(=O)N1N=C(c2cccc(NS(=O)(=O)c3ccc(C)cc3)c2)CC1c1ccco1 (stereo unspecified)	-13.7	12.1	0.1	-3.8	3.2
O=C(NC1CCCc2ccccc21)c1ccc2c(c1)sc1nc(-c3ccccc3)cn12 (stereo unspecified)	-25.6	11.4	0.1	-4.5	-2.7
CC(CCn1cccn1)NC(=O)c1cc(COc2ccc(F)cc2F)on1 (stereo unspecified)	2.9	1.0	0.1	-0.7	35.5*
Cc1ccccc1NC1=C(Cl)C(=O)OC1OC(=O)c1ccccc1C (stereo unspecified)	-21.9	0.8	-0.1	-1.3	-8.0
Cn1c(=O)c2cc(C(=O)NCCCN3CCN(c4ccccc4F)CC3)sc2c2ccccc21	-2.2	-1.6	-0.1	0.0	-7.1
Cc1ccc(N(Cc2cccs2)C(=O)c2ccc(Br)o2)cc1	-19.0	7.6	0.2	-1.8	-10.6
Cc1c(OC(C)C(=O)NCc2ccccn2)ccc2c3c(c(=O)oc12)CCCC3 (stereo unspecified)	-36.9*	6.7	-0.1	-7.0	-3.9
CC1=CC=CC2=NC(=O)CC(C)(C(=O)N(CC(=O)NC3CCCC3)c3ccc(F)cc3)N12 (stereo unspecified)	-34.2*	0.6	0.5	-8.5	-2.8
O=C(NCc1ccccc1Br)c1ccc2c(c1)nc1n2CCOC1	-1.0	-0.4	-0.1	-0.8	-1.0
CNc1c(NC(=O)c2ccc3c(c2)OCO3)c(=O)oc2ccccc12	-6.2	2.2	1.3	-7.3	-5.3
COc1ccc(C(=O)/C=C/c2cc(OC)c(O)c(OC)c2)c(F)c1	-5.1	52.3*	-2.4	-3.8	6.2
CCSC1=NCCN1C(=O)Cc1ccc(-c2ccccc2)cc1	-44.4*	3.6	0.2	-3.9	0.4
CC1CCc2onc(C(=O)N3CCN(c4cccc(Cl)c4)CC3)c2C1 (stereo unspecified)	-8.0	3.9	-0.2	2.2	-4.2
COc1ccc(CCNC(=O)c2ccc(Cl)c(S(=O)(=O)N3CCCC3)c2)cc1	-50.5*	8.0	-0.1	-0.9	0.8
COc1ccc(N(C)C(=O)CCn2cnc3onc(-c4ccc(F)cc4)c3c2=O)c(OC)c1	-0.3	1.8	-0.6	-2.4	-8.8
